Assay results: PubChem BioAssay (NCATS)
Records with an inconclusive call do not appear. Calls of active or inactive are those of the source. Calls come from the whole dose curve; as a rule, active = well fitted inhibition curve with a large enough effect; inconclusive = small, poorly fitted or top-dose-only effect; inactive = flat fitted curve, though single readings scatter.

Experiments:
[1] = system: PC49; test: qHTS profiling for inhibitors of Plasmodium falciparum proliferation (AID 504749); note: potency is the fitted concentration of half-maximal effect; conditions: P. falciparum in erythrocytes, SYBR Green DNA, 72 h; series mostly up to 28.7 µM
Method in brief: (§1)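 Readout was DNA-dye fluorescence from lysed cultures, ex 485/em 535 nm. Parasitized red cells had grown 72 h with compound; data scaled between 0.29 uM artemisinin and DMSO wells and corrected using vehicle-only plates.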

[2] = system: SC27B; test: as above; conditions: P. falciparum in erythrocytes, SYBR Green DNA, 72 h; series mostly up to 28.7 µM
Method in brief: as §1

[3] = system: TAB113; test: as above; conditions: P. falciparum in erythrocytes, SYBR Green DNA, 72 h; series mostly up to 28.7 µM
Method in brief: as §1

[4] = system: TAB165; test: as above; conditions: P. falciparum in erythrocytes, SYBR Green DNA, 72 h; series mostly up to 28.7 µM
Method in brief: as §1

[5] = system: W2; test: as above; conditions: P. falciparum in erythrocytes, SYBR Green DNA, 72 h; series mostly up to 28.7 µM
Method in brief: as §1

[6] = system: CRL-7250; test: Cytotoxic Profiling of Annotated Libraries Using Quantitative High-Throughput Screening (AID 1296008); conditions: Five cell lines viability, CellTiter-Glo ATP luminescence, 48-72 h; active compounds read low; for max response: % is set by controls: 0 for no effect and ±100 for the full control effect
Method in brief: (§2)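 Cells exposed to compounds for 48 or 72 hr at 37 degrees Celsius. Viability read as ATP-coupled luminescence with CellTiter-Glo after 10 min at room temperature.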

[7] = system: HEK293; test: as above; conditions: Five cell lines viability, CellTiter-Glo ATP luminescence, 48-72 h; active compounds read low
Method in brief: as §2

[8] = system: HaCat; test: as above; conditions: Five cell lines viability, CellTiter-Glo ATP luminescence, 48-72 h; active compounds read low
Method in brief: as §2

[9] = system: KB-3-1; test: as above; conditions: Five cell lines viability, CellTiter-Glo ATP luminescence, 48-72 h, active compounds read low
Method in brief: as §2

[10] = system: NIH3T3; test: as above; conditions: Five cell lines viability, CellTiter-Glo ATP luminescence, 48-72 h; active compounds read low
Method in brief: as §2

[11] = system: HACAT; test: qHTS assay to identify novel small-molecules to repurpose for Merkel cell carcinoma treatment (AID 1296009); conditions: MCC and control cell lines, CellTiter-Glo viability, 72 h; at 44.8 µM (top of the series) unless noted
Method in brief: (§3)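 Cells were incubated with compound for 72 hr at 37 degree celsius before CellTiter-Glo addition. Luminescence was normalized with no-cell wells as full cytotoxicity and DMSO as baseline.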

[12] = system: MCC-13; test: as above; conditions: MCC and control cell lines, CellTiter-Glo viability, 72 h; series mostly up to 46 µM
Method in brief: as §3

[13] = system: MCC-26; test: as above; conditions: MCC and control cell lines, CellTiter-Glo viability, 72 h; series mostly up to 46 µM
Method in brief: as §3

[14] = system: MKL-1; test: as above; conditions: MCC and control cell lines, CellTiter-Glo viability, 72 h; series mostly up to 46 µM
Method in brief: as §3

[15] = system: MKL-2; test: as above; conditions: MCC and control cell lines, CellTiter-Glo viability, 72 h; series mostly up to 46 µM
Method in brief: as §3

[16] = system: UISO; test: as above; conditions: MCC and control cell lines, CellTiter-Glo viability, 72 h; series mostly up to 46 µM
Method in brief: as §3

[17] = system: WaGa; test: as above; conditions: MCC and control cell lines, CellTiter-Glo viability, 72 h; series mostly up to 46 µM
Method in brief: as §3

[18] = system: TAB109; test: qHTS profiling for inhibitors of Plasmodium falciparum proliferation (AID 504749); note: potency is the fitted concentration of half-maximal effect; conditions: P. falciparum in erythrocytes, SYBR Green DNA, 72 h; series mostly up to 28.7 µM
Method in brief: as §1

[19] = system: HEK293T; test: qHTS assay to identify novel small-molecules to repurpose for Merkel cell carcinoma treatment (AID 1296009); conditions: MCC and control cell lines, CellTiter-Glo viability, 72 h; at 44.8 µM (top of the series) unless noted
Method in brief: as §3

[20] = system: NIH3T3; test: as above; conditions: MCC and control cell lines, CellTiter-Glo viability, 72 h; at 44.8 µM (top of the series) unless noted
Method in brief: as §3
Note: nearly all actives have a fitted effect of over 60% in size.

CCN1CC(CCN2CCOCC2)C(c2ccccc2)(c2ccccc2)C1=O (configuration not stated)
active: Potency [5] 9.53 µM
inactive: Potency [1] | Potency [2] | Potency [3] | Potency [4] | max response [6] 2.93% | max response [7] -5.24% | outcome [8] | max response [9] -4.5% | max response [10] 2.99% | outcome [11] | outcome [12] | outcome [13] | outcome [14] | outcome [15] | outcome [16] | outcome [17]

O=C(O)CCCCC1CCSS1 (configuration not stated)
inactive: Potency [1] | Potency [2] | Potency [18] | Potency [3] | Potency [4] | Potency [5] | max response [6] -4.66% | max response [7] 0.811% | outcome [8] | max response [9] 3.98% | max response [10] 1.45% | outcome [11] | outcome [12] | outcome [13] | outcome [14] | outcome [15] | outcome [16] | outcome [17]

CC(=O)OC[C@H]1O[C@@](COC(C)=O)(O[C@H]2O[C@H](COC(C)=O)[C@@H](OC(C)=O)[C@H](OC(C)=O)[C@H]2OC(C)=O)[C@@H](OC(C)=O)[C@@H]1OC(C)=O
inactive: Potency [1] | Potency [5] | max response [6] 4.32% | max response [7] -4.41% | outcome [8] | max response [9] 2.32% | max response [10] 2.21% | outcome [11] | outcome [12] | outcome [13] | outcome [14] | outcome [15] | outcome [16] | outcome [17]

CC[N+](C)(CC)CCOC(=O)C1c2ccccc2Oc2ccccc21
inactive: Potency [1] | Potency [2] | Potency [18] | Potency [3] | Potency [5] | outcome [6] | max response [7] -9.27% | outcome [8] | max response [9] 56.3% | max response [10] 2.85% | outcome [11] | outcome [12] | outcome [13] | outcome [14] | outcome [15] | outcome [16] | outcome [17]

CC(=O)[C@@]1(O)CC[C@H]2[C@@H]3C[C@H](C)C4=CC(=O)C=C[C@]4(C)[C@@]3(F)[C@@H](O)C[C@@]21C
inactive: max response [6] -3.29% | outcome [7] | max response [8] 4.35% | max response [9] 9.43% | max response [10] 4.42% | outcome [19] | outcome [12] | outcome [13] | outcome [14] | outcome [15] | outcome [16] | outcome [17]

COc1ccccc1Oc1c(NS(=O)(=O)c2ccc(C(C)(C)C)cc2)nc(-c2ncccn2)nc1OCCO
inactive: Potency [1] | Potency [2] | Potency [18] | max response [6] -3.53% | max response [7] -4.43% | outcome [8] | max response [9] -7.61% | outcome [10] | outcome [11] | outcome [13] | outcome [14] | outcome [15] | outcome [20] | outcome [16] | outcome [17]

Cc1cc(OI)c(C(C)C)cc1-c1cc(C(C)C)c(OI)cc1C
active: Potency [3] 10 µM | Potency [5] 6.01 µM
inactive: outcome [6] | max response [7] 2.3% | outcome [8] | max response [9] 12.2% | max response [10] -2.54% | outcome [11] | outcome [12] | outcome [13] | outcome [14] | outcome [15] | outcome [16] | outcome [17]

OCCN1C[C@H](O)[C@@H](O)[C@H](O)[C@H]1CO
inactive: max response [6] 0.57% | outcome [7] | max response [8] -0.066% | max response [9] 4.48% | max response [10] -3.52% | outcome [19] | outcome [12] | outcome [13] | outcome [14] | outcome [15] | outcome [16] | outcome [17]

CCS(=O)(=O)CCn1c([N+](=O)[O-])cnc1C
inactive: Potency [1] | Potency [2] | Potency [18] | Potency [3] | Potency [4] | Potency [5] | outcome [6] | max response [7] 1.79% | outcome [8] | max response [9] -0.735% | max response [10] -2.73% | outcome [11] | outcome [12] | outcome [13] | outcome [14] | outcome [15] | outcome [16] | outcome [17]

COc1cc(C(=O)NCCCCCC(=O)O)cc(OC)c1OC
inactive: Potency [1] | Potency [2] | Potency [18] | Potency [3] | Potency [4] | max response [6] -1.11% | outcome [7] | max response [8] 4.84% | max response [9] 1.07% | max response [10] 3.71% | outcome [19] | outcome [12] | outcome [13] | outcome [14] | outcome [15] | outcome [16] | outcome [17]

CCCCCCCCCCC(CO)CCCCCCCC (configuration not stated)
inactive: Potency [1] | Potency [2] | Potency [18] | Potency [3] | Potency [4] | max response [6] -6.12% | outcome [7] | max response [8] -2.15% | max response [9] 12.2% | max response [10] 1.86% | outcome [19] | outcome [12] | outcome [13] | outcome [14] | outcome [15] | outcome [16] | outcome [17]

CN1CC(=O)NC1=N
inactive: max response [6] -20.6% | outcome [7] | max response [8] -1.43% | max response [9] 3.48% | max response [10] -1.3% | outcome [19] | outcome [12] | outcome [13] | outcome [14] | outcome [15] | outcome [16] | outcome [17]

COC(=O)N/N=C/c1c[n+]([O-])c2ccccc2[n+]1[O-]
inactive: max response [6] 4.42% | outcome [7] | max response [8] -20.3% | max response [9] -2.23% | max response [10] -11.1% | outcome [19] | outcome [12] | outcome [13] | outcome [14] | outcome [15] | outcome [16] | outcome [17]

CC1(C)S[C@@H]2[C@H](NC(=O)C(C(=O)O)c3ccccc3)C(=O)N2[C@H]1C(=O)O (some centres not stated)
inactive: max response [6] -9.98% | outcome [7] | max response [8] -0.997% | max response [9] 3.76% | max response [10] -1.06% | outcome [19] | outcome [12] | outcome [13] | outcome [14] | outcome [15] | outcome [16] | outcome [17]
